Data: PubChem BioAssay AID1626 (SRMLSC, 2009)
The campaign covered roughly 220,000 compounds. About 2,000 (0.91%) were called active. Another 2% or so got no clear call; they are omitted. Cut-off read from the data, not from the text of the source: inconclusive = inhibition above about 80% without an active follow-up result; inactive = below that; test concentration not stated here. The list is a sample of the results. Results with a measured potency or affinity are listed apart.

Experiment: M. tuberculosis H37Rv growth inhibitors, H37Rv strain (AID 1626);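 note: bacteria incubated seven days before Alamar blue readout; 0% = bacteria only wells and 100% = bacteria with antibiotic wells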
Details: stronger effect = higher value, concentration not given here

Compound | inhibition
CC(C)c1ccc(/C=N/NC(=O)c2nnn(-c3nonc3N)c2CSC2=NCCS2)cc1 | -0.79% (inactive)
COc1cc(C(=O)N2CCN(S(=O)(=O)c3ccc(F)cc3)CC2)cc(OC)c1OC | -4.16% (inactive)
CCOC(=O)N1C2=NC(C(=O)OC)=C(C(=O)OC)[C@@H]3N(C)c4ccc(OC)cc4[C@]23C[C@H]1C(=O)OC | 5.46% (inactive)
CN1CCc2ccccc2CC1=O | 1.98% (inactive)
N#CC1=C2SCC(O)(c3ccccc3)N2C(=O)CC1c1ccccc1 (configuration not stated) | -11.4% (inactive)
N#CC1=C2SCC(O)(c3ccccc3)N2C(=O)CC1c1cccs1 (configuration not stated) | 3.45% (inactive)
COC(=O)CSc1nnc(CNC(=O)c2ccccc2F)n1-c1ccccc1 | -1.52% (inactive)
Cc1cccc(N2CCN(C(=O)c3ccncc3)CC2C)c1 (configuration not stated) | -7.46% (inactive)
Cc1cccc(N2CCN(C(=O)c3cc(C)oc3C)CC2C)c1 (configuration not stated) | 4.99% (inactive)
Cc1cc(C)cc(NC(=S)/C(=C(\[O-])c2ccc(Cl)cc2Cl)[n+]2ccccc2)c1 | 6.94% (inactive)
Cc1ccc(S(=O)(=O)N2CCCN(S(=O)(=O)c3ccc4c(c3)OCCO4)CC2)cc1 | 8.01% (inactive)
O=C1c2ccccc2S(=O)(=O)c2cc(C(=O)N(c3ccccn3)c3ccccn3)ccc21 | -6.02% (inactive)
Clc1ccccc1-c1nnc2sc(C3COc4ccccc4O3)nn12 (configuration not stated) | 3.12% (inactive)
Fc1ccc(-c2nnc3sc(C4COc5ccccc5O4)nn23)cc1 (configuration not stated) | 20.6% (inactive)
O=C(NNc1c(Cl)cccc1Cl)C1CCC1 | -0.74% (inactive)
Cc1cc(N2CCN(C)CC2)nc2ccc(NC(=S)NCCCN3CCN(C)CC3)cc12 | 1.11% (inactive)
CCCCCOc1ccc(/C=c2\sc3nc(=O)c(-c4ccccc4)nn3c2=O)cc1OC | -2.22% (inactive)
Cc1ccccc1NC(=O)/C=C/c1cccc(C(F)(F)F)c1 | 3.62% (inactive)
CCc1ccc(NC(=O)C[n+]2cc(-c3ccc(C)cc3)n3c2CCC3)cc1 | 0.48% (inactive)
O=C(C[n+]1cc(-c2ccc(F)cc2)n2c1CCC2)Nc1nc(-c2ccccc2)cs1 | 78.7% (inactive)
Cc1ccc(-c2c[n+](CC(=O)Nc3ccc(C)cc3C)c3n2CCC3)cc1 | 2.12% (inactive)
Cc1ccc(NC(=O)C[n+]2cc(-c3ccccc3)n3c2CCC3)cc1 | -1.61% (inactive)
Cn1c(NC(=O)C[n+]2cc(-c3ccc(F)cc3)n3c2CCC3)cc(=O)n(C)c1=O | -5.35% (inactive)

Compound | inhibition
Cc1ccc(-c2c[n+](CC(=O)Nc3ccccc3C)c3n2CCC3)cc1 | 5.29% (inactive)
CCCCC(=O)OCC(=O)Nc1ccc(C)c(F)c1 | 9.33% (inactive)
Cc1ccc(NC(=S)N(Cc2cccs2)Cc2cc3cc(C)cc(C)c3[nH]c2=O)cc1 | -1.91% (inactive)
Fc1ccccc1CN1CCCN(C(=S)Nc2cccc(Cl)c2)C1 | -6.44% (inactive)
c1ccc(-c2nnc(N3CCOCC3)nc2-c2ccccc2)cc1 | 4.29% (inactive)
C=CCn1c(=NC(=O)c2cc(Cl)sc2Cl)sc2cc(S(N)(=O)=O)ccc21 | 52.4% (inactive)
COCCn1c(=NC(=O)c2cc(Cl)sc2Cl)sc2cc(S(N)(=O)=O)ccc21 | 17.1% (inactive)
COc1ccc(Nc2nnc(C)c(=O)[nH]2)c(OC)c1 | 0% (inactive)
CCn1cc(C(=O)O)c(=O)c2cc(F)c(N3CCN(S(=O)(=O)c4ccc(Br)cc4)CC3)cc21 | 13.5% (inactive)
CCn1cc(C(=O)O)c(=O)c2cc(F)c(N3CCN(C(=O)Nc4ccccc4)CC3)cc21 | 74.6% (inactive)
CCn1cc(C(=O)O)c(=O)c2cc(F)c(N3CCN(C(=S)NC(=O)c4ccccc4)CC3)cc21 | 30.7% (inactive)
CCn1cc(C(=O)O)c(=O)c2cc(F)c(N3CCN(C(=S)NC(=O)c4ccccc4F)CC3)cc21 | 62.5% (inactive)
CCn1cc(C(=O)O)c(=O)c2cc(F)c(N3CCN(C(=S)NC(=O)c4ccccc4Cl)CC3)cc21 | 29.7% (inactive)
CCn1cc(C(=O)NCc2ccco2)c(=O)c2cc(F)c(N3CCN(C(=O)c4ccco4)CC3)cc21 | 71.1% (inactive)
CCn1cc(C(=O)NCc2ccncc2)c(=O)c2cc(F)c(N3CCN(C(=O)c4ccco4)CC3)cc21 | 10.2% (inactive)
CCCCCCC(=O)N1CCN(c2cc3c(cc2F)c(=O)c(C(=O)O)cn3CC)CC1 | 0.13% (inactive)
CCN1C(=O)N[C@@H](c2ccccc2)[C@@H](C(=O)OC)[C@H]1C | -12.7% (inactive)
CC(=O)OCCNc1nc(-c2ccccc2)nc2ccccc12 | -5.25% (inactive)
CCCN(Cc1ccccc1)C(=S)Nc1cccc(C)c1C | 3.47% (inactive)
CCC(C)C(=O)Nc1cccc(SC)c1 (configuration not stated) | 0.86% (inactive)
COc1cc2[nH]c(=S)nc(NC3CCCC3)c2cc1OC | 0.6% (inactive)
CCN(CC)NC(=O)Nc1ccccc1 | -12% (inactive)
CCOc1ccc(NC(=O)CSc2nnc(Cc3cccn3C)n2-c2ccc(F)cc2)cc1 | -6.5% (inactive)

Compound | inhibition
Nc1ncnc2c1ncn2[C@@H]1O[C@H](CO)[C@@H](O)[C@@H]1O | -0.73% (inactive)
Nc1ncnc2c1ncn2C1OC(CO)C(O)C1O (configuration not stated) | -1.34% (inactive)
Nc1ncnc2c1ncn2[C@@H]1O[C@H](CO)[C@@H](O)[C@H]1O | -2.69% (inactive)
Nc1nc(F)nc2c1ncn2[C@@H]1O[C@H](CO)[C@@H](O)[C@@H]1O | 72.3% (inactive)
CC(=O)Oc1ccc(N2C(=O)C3C(C2=O)C(C(=O)c2ccc(Cl)cc2)N2CCCC32)cc1 (configuration not stated) | -5.33% (inactive)
CCOC(=O)/C=C1\SCC(=O)N1CC(=O)NC12CC3CC(CC(C3)C1)C2 | 6.97% (inactive)
CN(C)/C=C1\C(=O)N(c2ccc(Cl)cc2)CS1(=O)=O | -3.16% (inactive)
O=C(C1CCC(CNc2c(N3CCCCC3)c(=O)c2=O)CC1)N1CCCC1 (configuration not stated) | -3.71% (inactive)
CC1CCN(c2c(NCC3CCC(C(=O)NCCc4ccc(Cl)cc4)CC3)c(=O)c2=O)CC1 (configuration not stated) | 11.6% (inactive)
CC1CCN(c2c(NCC3CCC(C(=O)N4CCCC(C)C4)CC3)c(=O)c2=O)CC1 (configuration not stated) | -5.27% (inactive)
O=C(NCc1ccc(Cl)cc1)C1CCC(CNc2c(N3CCCCC3)c(=O)c2=O)CC1 (configuration not stated) | 5.8% (inactive)
CCNC(=O)CC1C(=O)N(CC)C(=S)N1NC(=O)c1ccccc1 (configuration not stated) | -3.85% (inactive)
CCCCOc1ccc(C(NC(=O)OCC)NC(=O)OCC)cc1 | 5.59% (inactive)
CC(C)OC(=O)CN1C(=O)C(C)(C)Oc2ccc(C(=O)NC3CC3)cc21 | -5.84% (inactive)
Cc1cc(C(=O)C(C)Cl)c(C)n1Cc1ccco1 (configuration not stated) | 0.64% (inactive)
Cc1cc(C(=O)CSc2ncccn2)c(C)n1Cc1ccco1 | 6.3% (inactive)
Cc1cc(C(=O)COc2ccccc2C(N)=O)c(C)n1CC1CCCO1 (configuration not stated) | 1.33% (inactive)
Cc1cc(C(=O)CCl)c(C)n1CCc1ccccc1 | 66.4% (inactive)
Cc1cc(C(=O)COc2ccccc2C(N)=O)c(C)n1C | 0.29% (inactive)
COC(=O)c1ccc(-n2c(C)cc(C(=O)CCl)c2C)cc1 | 53.5% (inactive)
COc1ccc(C(=O)c2ccc(OC)cc2OC)cc1 | 0.13% (inactive)
Cc1ccc(N=CC=C2OC(C)(C)C(C)(C)O2)c(C)c1 | -2.12% (inactive)
CC(=O)C1=C(O)C(=O)N(CCc2c[nH]c3ccccc23)C1c1cccc(O)c1 (configuration not stated) | 1.15% (inactive)

Compound | inhibition
CC(C)=CC(=O)Nc1ccc2c(c1)OCO2 | -4.24% (inactive)
CS(=O)(=O)N(CC(=O)Nc1cccc([N+](=O)[O-])c1)c1ccccc1 | -4.25% (inactive)
Cn1c(=O)n(Cc2ccccc2)c2ccccc21 | -7.14% (inactive)
NNc1nc2c(F)cccc2s1 | 8.41% (inactive)
COc1cccc2sc(Nc3nnc(-c4cccs4)o3)nc12 | -3.65% (inactive)
COc1cccc2sc(Nc3nnc(-c4ccccc4Cl)o3)nc12 | 52.8% (inactive)
Fc1cccc2sc(Nc3nc4c(F)cccc4s3)nc12 | 43% (inactive)
COc1ccc(-c2nnc(Nc3nc4c(OC)cccc4s3)o2)c(OC)c1 | 3.73% (inactive)
COc1ccccc1-c1nnc(Nc2nc3c(OC)cccc3s2)o1 | 8.74% (inactive)
O=C(COC(=O)c1cccc2ccccc12)NCC1CCCO1 (configuration not stated) | -2.85% (inactive)
CCn1cc(C2C3=C(CC(C)(C)CC3=O)N(c3ccccc3)C3=C2C(=O)CC(C)(C)C3)c(C)n1 | -3.23% (inactive)
CCC1=C(OC(=O)N(CC)CC)N2C(=O)OC(=NCCOC)[C@]2(Cc2ccccc2)[C@H]2C1=CC[C@H]1C(=O)NC(=O)[C@H]12 | 10.1% (inactive)
O=C(NC1CCCCC1)c1nn2c(C(F)(F)F)cc(-c3ccco3)nc2c1Br | 1.53% (inactive)
COCCn1c(SCC(=O)Nc2ccccc2OC)nc2c(oc3ccccc32)c1=O | 3.65% (inactive)
COc1ccc(SCCC(=O)NCc2ccncc2)cc1 | -7.49% (inactive)
Cc1cccc(N2CCN(C(=O)c3cccc(N4C(=O)C5CC=CC(C)C5C4=O)c3)CC2)c1C (configuration not stated) | -7% (inactive)
COc1ccc(C2C(C(=O)Nc3ccc(F)cc3)=C(C)Nc3nc(CCCO)nn32)cc1 (configuration not stated) | -9.75% (inactive)
Nc1ccc2c(c1)CCC2=O | -8.13% (inactive)
Cc1ccc(-c2ccc3c(c2)S(=O)(=O)c2ccccc2C3=O)cc1 | -4.26% (inactive)
CCc1ccc2c(c1)C(=O)c1ccccc1C2=O | 7.07% (inactive)
Nc1ccc2c(c1)CC(=O)c1ccccc1S2 | 9.71% (inactive)
CC(C)(C)c1ccc2c(c1)C(=O)c1ccccc1C2=O | 7.48% (inactive)
O=C1c2ccccc2-c2nnc(-c3ccccc3)cc21 | -2.39% (inactive)
